Consider 18 compounds from PubChem BioAssay AID602342 (Broad Institute, 2012).

SMILES strings stand for the structures. Screen size: about 340,000 compounds; about 1,000 (0.29%) were called active. This is one part of a sample in which actives are shown more often than they occur.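 How the source made its calls: active means mean replicate activation score at least 90 and every replicate individually at or above 90; inconclusive means only one of the two criteria met; inactive means neither criterion met.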

A short description of the assay: compounds raising miR-122 luciferase sensor output – cell-based, single point, plate reader, miR-122 inhibitor project, primary screen (AID 602342).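 Further: higher luciferase means less miR-122 activity so hits act as miR-122 inhibitors.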 The following applies: Huh7 miR-122 Renilla luciferase sensor, 48 h, active compounds read high, neutral wells = 0, positive control = 100; at 16.7 µM unless noted.
With `COc1cccc(CN2[C@H](CO)[C@@H]3c4ccccc4N(C(=O)c4ccncc4)C[C@@H]32)c1`, the activation (reporter increase) is 46.9% (inactive).

Consider `COc1ccccc1NC(=O)N1C[C@H]2[C@@H](c3ccccc31)[C@H](CO)N2Cc1ccc2c(c1)OCO2`, for which the activation (reporter increase) was 28.6% (inactive).

For `COc1ccc(C(=O)N2C[C@@H]3[C@H](c4ccccc42)[C@H](CO)N3Cc2ccc3c(c2)OCO3)cc1`, the activation (reporter increase) was 247% (active).

Turning to `O=C(c1ccncc1)N1C[C@H]2[C@@H](c3ccccc31)[C@H](CO)N2C(=O)c1ccccn1`, the activation (reporter increase) was -28.6% (inactive).

`C/C=C/c1ccc([C@H]2[C@@H](CO)N(S(C)(=O)=O)[C@@H]2CN(C)C(=O)CC)cc1`: the activation (reporter increase) is 6.25% (inactive).

`CN1C(=O)c2cc(NS(=O)(=O)c3ccc(Cl)cc3)ccc2OC[C@@H]2O[C@H](CC(=O)O)CC[C@@H]21`: the activation (reporter increase) is 5.56% (inactive).

Turning to `O=C(Nc1ccc2c(c1)[C@H]1C[C@@H](CC(=O)N3CCc4ccccc4C3)O[C@H](CO)[C@H]1O2)Nc1ccccc1F`, the activation (reporter increase) was -7.95% (inactive).

`CO[C@@H]1CN(C)C(=O)c2ccc(NS(=O)(=O)c3ccc(Cl)cc3)cc2OC[C@@H](C)N(C)C[C@H]1C`: the activation (reporter increase) is -8.17% (inactive).

As to `COC(=O)c1ccc(C(=O)Nc2cc(Cl)ccc2Cl)cc1NC(=O)c1ccccc1C`, the activation (reporter increase) is -1.04% [at 12.5 µM] (inactive).

Consider `C=CCNC(=O)c1ccccc1NC(=O)c1ccc(Cl)c(S(=O)(=O)Nc2cccc(C)c2C)c1`, for which the activation (reporter increase) is 155% [at 12.5 µM] (active).

In the case of `Cc1ccc(C(=O)Nc2ccccc2C(=O)NC2CCCCC2)cc1S(=O)(=O)N1CCOCC1`, the activation (reporter increase) was -2.85% [at 12.5 µM] (inactive).

For the compound `CCC(=O)N(C)C[C@@H]1Oc2ncc(C#C[C@H](C)O)cc2C(=O)N([C@@H](C)CO)C[C@@H]1C`, the activation (reporter increase) is 1.39% (inactive).

For `Cc1ccccc1S(=O)(=O)N1C[C@H](O)COC[C@H]2O[C@H](CC(=O)N3CCCCC3)CC[C@@H]21`, the activation (reporter increase) was 8.99% (inactive).

In the case of `Cc1cccc(NS(=O)(=O)c2ccc(-c3cnc(C4CC4)o3)cc2)c1`, the activation (reporter increase) was 186% [at 12.5 µM] (active).

Consider `Cc1cccc(CNS(=O)(=O)c2ccc(-c3cnc(C4CC4)o3)cc2)c1`, for which the activation (reporter increase) was 3.02% [at 12.5 µM] (inactive).

On to `COc1ccc(CNS(=O)(=O)c2ccc(-c3cnc(C4CC4)o3)cc2)cc1`, for which the activation (reporter increase) was -3.38% [at 12.5 µM] (inactive).

Take `C[C@@H]1CN([C@H](C)CO)C(=O)c2cccc(NS(=O)(=O)c3ccc(F)cc3)c2O[C@H]1CN(C)Cc1ccc(Oc2ccccc2)cc1`: the activation (reporter increase) is 3.49% (inactive).

Take `O=C(NC1CCCC1)[C@H]1[C@H](CO)[C@H]2Cn3c(ccc(-c4ccccc4)c3=O)[C@H]2N1CCc1ccccc1`: the activation (reporter increase) is -0.306% (inactive).
